Measurements published in PubChem BioAssay AID641 (Vanderbilt High Throughput Screening Facility, 2007).
About 3,400 (5.9%) of roughly 58,000 compounds were called active.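 How the source made its calls: active means luminescence count or its row- and column-corrected plate score outside the 99.7% band of the plate's sample wells, on either side; inactive means the rest.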 The entries come from a sample that favours actives as a whole.

The molecules below were run against D(1A) dopamine receptor (Homo sapiens) (UniProt P21728) (assay: D1 CRE-luciferase signal change, two-sided – cell-based, HEK293 D1, dopamine EC30, D1 allosteric modulator project, primary screen (AID 641)). Settings: dopamine EC30 potentiation, at 10 µM, actives deviate in either direction.
D(1A) dopamine receptor (Homo sapiens), sequence (P21728 whole entry, looked up): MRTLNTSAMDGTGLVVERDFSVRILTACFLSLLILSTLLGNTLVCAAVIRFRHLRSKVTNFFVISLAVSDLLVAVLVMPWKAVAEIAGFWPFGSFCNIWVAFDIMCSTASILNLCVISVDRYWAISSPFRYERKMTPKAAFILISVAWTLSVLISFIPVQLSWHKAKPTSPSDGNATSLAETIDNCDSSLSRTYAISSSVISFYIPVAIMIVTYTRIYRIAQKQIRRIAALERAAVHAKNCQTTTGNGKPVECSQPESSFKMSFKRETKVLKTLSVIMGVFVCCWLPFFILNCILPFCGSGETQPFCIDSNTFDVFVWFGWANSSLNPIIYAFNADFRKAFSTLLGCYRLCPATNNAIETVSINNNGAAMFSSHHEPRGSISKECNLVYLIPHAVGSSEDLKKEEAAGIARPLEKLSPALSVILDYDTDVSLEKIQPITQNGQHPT

Structure (SMILES) | B-score
Cc1ccc(CNC(=O)CCCNC(=O)c2ccc(Cl)cc2)n1C | -1.3 (inactive)
CC(=O)Nc1cccc(NC(=O)c2c(-c3ccccc3)noc2C)c1 | 0.894 (inactive)
N#CCCN1CCN(S(=O)(=O)c2ccc(S(=O)(=O)N3CCCC3)cc2)CC1 | 0.478 (inactive)
Cc1cc(C(F)(F)F)nn1CC(=O)N1CCCC1 | 0.971 (inactive)
CS(=O)(=O)N(C(=O)NC(=O)NC1CCS(=O)(=O)C1)C1CCCCC1 (stereo unspecified) | -3.24 (active)
Cc1ccc(C(c2sc3nc(C)nn3c2O)N2CCN(c3ccccc3)CC2)cc1 (stereo unspecified) | -3.44 (active)
COc1ncnc2c1N=C1CC(C)(C)CC(N)=C1S2 | 3.41 (active)
Cc1ccc(C(CC(=O)O)Nc2nc(N3CCCCC3)nc(N3CCCCC3)n2)cc1 (stereo unspecified) | -0.363 (inactive)
Cc1cc(C(=O)COC(=O)c2cccs2)c(C)n1-c1c(C)n(C)n(-c2ccccc2)c1=O | -1.48 (inactive)
COc1ccc(-n2ncc3c(N4CCCc5ccccc54)ncnc32)cc1 | 0.526 (inactive)
CCC(Sc1nncn1C)C(=O)Nc1nnc(-c2ccc(Cl)cc2)s1 (stereo unspecified) | 0.176 (inactive)
Cn1c(=O)n(C)c2cc(C(=O)Nc3ccc4c(c3)OCO4)ccc21 | -2.3 (inactive)
CCC(C)(C)n1nnnc1C(c1ccccc1OC)N1CCSCC1 (stereo unspecified) | -0.522 (inactive)
O=C(CN1C(=O)c2ccccc2S1(=O)=O)N1CCc2ccccc21 | -3.68 (active)
Cc1cccc2cc(C#N)c(N3CCCC3)nc12 | -0.4 (inactive)
O=C(Cn1[nH]c(=O)c2ccccc2c1=O)Nc1cccc(-c2nnc3n2CCCCC3)c1 | 0.394 (inactive)
CCOC(=O)c1sc(NC(=O)C(CC)Sc2nccn2C)nc1C (stereo unspecified) | 0.947 (inactive)
Cc1ccc(-c2noc(CCC(N)=O)n2)cc1 | -0.953 (inactive)
O=C(O)COc1nsnc1N1CCOCC1 | 0.787 (inactive)
COc1ccc(-n2c(SC)nc(O)cc2=O)cc1 | 0.0194 (inactive)
O=C(CCn1c(=O)[nH]c2ccccc2c1=O)NCCCN1CCN(c2cccc(Cl)c2)CC1 | -1.82 (inactive)
O=C(c1cccc(C(=O)N2CCc3ccccc32)n1)N1CCc2ccccc21 | 0.928 (inactive)
CC1=C(C(N)=O)C(c2ccc3c(c2)OCO3)n2nc(-c3cccc(C)c3)nc2N1 (stereo unspecified) | 0.00602 (inactive)
O=C(Cn1cnc2c(nnn2Cc2ccc(F)cc2)c1=O)NCc1ccc2c(c1)OCO2 | -1.24 (inactive)
CCOC(=O)c1c(-c2ccc(C)cc2C)csc1NC(=O)CSc1nnnn1C | 0.507 (inactive)
CCc1ccc2oc(-c3ccc(N)cc3)nc2c1 | -5.51 (active)

Structure (SMILES) | B-score
COc1ccc(C(=O)Nc2nncs2)c(OC)c1 | -0.602 (inactive)
NS(=O)(=O)c1ccc(NS(=O)(=O)/C=C/c2ccccc2)cc1 | 0.545 (inactive)
CCOc1cc(/C=N/O)cc(Br)c1OC | 10.9 (active)
COc1ccc(OC)c(S(=O)(=O)Nc2ccccc2F)c1 | 0.662 (inactive)
COc1ccc(-c2nnn(CC(=O)N(CCO)C(C(=O)NC3CCCC3)c3ccc(F)cc3)n2)cc1 (stereo unspecified) | -0.256 (inactive)
O=C(Nc1nc(-c2ccc3c(c2)OCO3)cs1)c1ccncc1 | -3.4 (active)
Cc1cc(Cl)c(S(=O)(=O)NCc2cccnc2)cc1OCC(N)=O | 0.213 (inactive)
Fc1ccc(OCc2nn3c(Cn4nnc5ccccc54)nnc3s2)cc1 | -0.628 (inactive)
C/C(=C\C(=O)c1ccccc1)Nc1cccc(O)c1 | 4.14 (active)
COc1cccc(C2/C(=C(/O)c3ccc(F)cc3)C(=O)C(=O)N2CCN(C)C)c1 (stereo unspecified) | -0.0254 (inactive)
CN1C(C)(C)CC(NC(=O)CCC(=O)NC2CC(C)(C)N(C)C(C)(C)C2)CC1(C)C | 0.00629 (inactive)
CCOC(=O)C1CCc2nc3ccccc3c(=O)n21 (stereo unspecified) | -0.327 (inactive)
CCCCc1c(O)nc2n(c1=O)CCS2 | 3.41 (active)
COc1cccc(NC(=O)C2CCCN2C(=O)OCc2ccccc2)c1 (stereo unspecified) | 0.12 (inactive)
CC1CCCCN1CC(=O)NCc1ccc2c(c1)OCO2 (stereo unspecified) | 0.0178 (inactive)
O=C(NCc1ccco1)c1cccn2c(=O)c3cc(Br)ccc3nc12 | -0.861 (inactive)
COc1ccc(-c2nnn(Cc3nc(N)nc(N4CCCCC4)n3)n2)cc1 | 5 (active)
CCOc1ccc2[nH]c(=O)c(CN(Cc3nnnn3Cc3ccccc3)CC3CCCO3)cc2c1 (stereo unspecified) | -0.307 (inactive)
CC(=O)Nc1ccc(S(=O)(=O)N2CCC(N(C)CCC(C)C)CC2)cc1 | -0.0927 (inactive)
Cc1nnc2sc(-c3ccco3)nn12 | 0.854 (inactive)
CCOC(=O)c1c(NC(=O)CSc2nnc(C)c(=O)[nH]2)sc2c1CCC2 | 1.36 (inactive)
O=C(CSc1nc(-c2ccco2)cc(C(F)(F)F)n1)N1CCc2ccccc2C1 | 0.312 (inactive)
CC(=O)NCC(=O)N(C)C(C(=O)Nc1ccc2c(c1)OCCO2)c1ccccc1 (stereo unspecified) | 1.86 (inactive)
C=C1c2cc(CC)ccc2NC(=O)N1c1ccc(C)cc1 | -1.84 (inactive)
CCc1ccc2oc(=O)cc(CN3CCCCC3C)c2c1 (stereo unspecified) | 3.81 (active)
